From PubChem BioAssay AID463173 (ICCB-Longwood Screening Facility, Harvard Medical School, 2010)
About 1,700 (3.3%) of roughly 52,000 compounds were called active. Shown is part of a subset that was picked to be rich in actives. A number with no mark means an inactive call. Rule as the data show it: active = survival mostly below about 52% (no sharp cut-off); inactive = mostly above about 56%.

tested on: Wild type; assay: S. aureus survival, RN4220 and DeltatarO strains – OD600, teichoic acid synthesis inhibitors, primary screen (AID 463173); conditions: S. aureus RN4220 wild type/DeltatarO growth, OD600, 18 h, active compounds read low, screened at 18.75 µg/mL (by protocol)

| SMILES | survival |
| --- | --- |
| Cc1noc(-c2ccc(-c3noc(-c4ccccc4)n3)cc2)n1 | -6% (active) |
| Cc1ccc(NC(=O)CN2C(=O)COc3ccc(S(=O)(=O)N4CCCCC4)cc32)cc1N(C)C | 106% |
| CN(C)c1ccc(N/C=C(\C#N)c2nc3ccccc3[nH]2)cc1 | 118% |
| O=C(CCC(=O)N1CC2CCCN2c2ccccc21)NCc1ccccc1Cl (centres undefined) | 69% |
| Cn1c(=O)n(C)c2cc(N3CCOCC3)c(NS(=O)(=O)c3ccc(Br)cc3)cc21 | 82% |
| CC(C)OCCCn1c(SCC(=O)c2ccccc2)nc2c(sc3ccccc32)c1=O | 72% |
| O=C(CCCn1c(=O)[nH]c2ccc(Br)cc2c1=O)N1CCN(c2cccc(Cl)c2)CC1 | 6% (active) |
| CC(C)C(=O)N1CCN(c2ccc(NC(=O)c3ccccc3)cc2)CC1 | 95% |
| Cc1cccc(CNC(=O)c2ccc(N3Cc4ccccc4Oc4ncccc43)s2)c1 | 69% |
| CC1CCCCN1CCCNC(=O)c1cc(Sc2cccc(Cl)c2)nc2ccccc12 (centres undefined) | 54% |
| Cc1c(C(=O)Nc2cccc(C(F)(F)F)c2)sc2nc[nH]c(=O)c12 | 73% |
| COc1ccc(CC(=O)Nc2ccc(-c3nc4ccccc4s3)c(C)c2)cc1OC | 10% (active) |
| COc1ccc(-c2nc3ccccc3o2)cc1NC(=O)c1ccc(OCC(C)C)cc1 | 55% |
| CSc1ncc(C(=O)N2CCN(c3ccc(Cl)cc3)CC2)c(C)n1 | 124% |
| CC(C)(C)OC(=O)N1CCC(c2c(C(=O)NC3CCN(Cc4ccccc4)CC3)cnn2-c2cccc(F)c2)CC1 | 76% |
| CC(C)C(=O)Nc1ccc2nc(SCCOc3ccccc3)sc2c1 | 93% |
| CCCCCn1c(CCCNC(=O)c2cccc(C)c2)nc2ccccc21 | 50% |
| Cc1noc(-c2ccc(-c3noc(-c4ccc(Cl)cc4)n3)cc2)n1 | 87% |
| CC1Cn2cc(C(=O)Nc3cccc(C(F)(F)F)c3)c(=O)c3c(Cl)ccc(c32)O1 (centres undefined) | 89% |
| CCOc1ccccc1NC(=O)Cn1nc2c3cc(F)ccc3n(Cc3cccc(C)c3)cc-2c1=O | 81% |

| SMILES | survival |
| --- | --- |
| CC1=Nc2cc(C(=O)N3CCC(C)CC3)ccc2Sc2ccc(Cl)cc21 | 81% |
| N#Cc1cc2cc3c(cc2nc1N1CCCN(C(=O)c2ccccc2)CC1)OCO3 | 103% |
| N#CCNC(=O)c1sc2ccccc2c1Cl | 107% |
| Cc1ccc(C)n1-c1c(C(=O)NCCC(C)C)sc2ncccc12 | 79% |
| Cc1ccc(-n2ncc(C(=O)NCc3ccccc3C)c2-n2cccc2)cc1 | 88% |
| Fc1ccc(-c2cc(C(F)(F)F)nc(NCc3ccccc3)n2)cc1 | 93% |
| COc1ccc(-n2c(C)nc3c(cnn3-c3ccc(C)c(C)c3)c2=O)cc1Cl | 118% |
| CCOC(=O)CSc1nc2ccc(NC(=O)c3ccc(Cl)cc3)cc2s1 | 90% |
| CC1CCCCN1S(=O)(=O)c1ccc(NC(=O)C2COc3ccccc3O2)cc1 (centres undefined) | 125% |
| CC(C)c1ccc(NC(=O)Cc2ccc(NC(=O)N3CCCCc4ccccc43)cc2)cc1 | 110% |
| O=C(NCc1ccco1)c1ccc2c(c1)N(Cc1ccc(Cl)cc1)C(=O)c1ccccc1S2=O (centres undefined) | 165% |
| Cc1cccc(NS(=O)(=O)c2ccc3nc(-c4ccccc4)[nH]c3c2)c1C | 129% |
| Cc1cccc(Cc2c(C)nc3nc(SCc4ccccc4Cl)nn3c2C)c1 | -5% (active) |
| Cc1ccc(N2CC(NC(=O)CCc3ccccc3)CC2=O)cc1 (centres undefined) | -3% (active) |
| COc1nc(C)c(/C=C/C(=O)N(C(=O)NC2CCCCC2)C2CCCCC2)c(OC)n1 | 101% |
| Cc1cccc(S(=O)(=O)c2cn(Cc3ccc(F)cc3)c3cc(N4CCCCC4)c(F)cc3c2=O)c1 | -4% (active) |
| COc1ccc(-c2noc(CCC(=O)NCc3ccc(C)cc3)n2)cc1 | 94% |
| CCOC(=O)c1ccccc1NC(=O)CCOc1ccccc1 | 6% (active) |
| CCOC(=O)c1cnc2ccc(OC)cc2c1NCCc1ccc(OC)c(OC)c1 | 78% |
| Cc1c(C(=O)Nc2cccc(-c3nc4ccccc4s3)c2)oc2ccccc12 | 98% |

| SMILES | survival |
| --- | --- |
| Cc1cccc(-n2c(C)nc3cc(C(=O)NCCC4=CCCCC4)ccc32)c1 | 73% |
| CCOC(=O)C1CCN(c2c(C(=O)c3ccc(C)cc3)cnc3ccc(F)cc23)CC1 | 3% (active) |
| O=S(=O)(c1cccc2nsnc12)N(CCOc1ccccc1)C1CCCCC1 | 99% |
| NCc1ccc2[nH]c(=O)[nH]c2c1 | 104% |
| Cc1ccc(C)c(CN2C(=O)c3ccccc3Sc3ccc(C(=O)NCc4ccco4)cc32)c1 | -1% (active) |
| Cc1ccc(NC(=O)Cn2cc3c(n2)CCCC3)c(Cl)c1 | 93% |
| CC(=O)Nc1ccc(NC(=O)CSc2nccn2Cc2ccc3c(c2)OCO3)cc1 | 72% |
| CCCCN(CC)C(=O)CSc1nc2n[nH]c(C)c2c(=N)n1-c1cccc(OC)c1 | 120% |
| CCOc1ccc(NC(=O)CCc2c(C)nc3cc(-c4ccccc4OC)nn3c2C)cc1 | 76% |
| O=C(NCCCN1CCN(c2ccccc2F)CC1)c1cc2c(s1)-c1ccccc1OC2 | 11% (active) |
| CCOC(=O)c1ccc(NC(=O)c2cnc3c(-c4ccc(F)cc4)c(C)nn3c2C)cc1 | 120% |
| Cc1cccc(OCC(=O)N(Cc2ccccc2)c2ccccn2)c1 | 87% |
| Cc1ccc(OCc2cc(=O)n3c4c(sc3n2)CCCC4)cc1C | 80% |
| O=C(CN1C(=O)c2ccccc2Sc2ncccc21)Nc1cccc(C(F)(F)F)c1 | 85% |
| Cc1ccc(CN2C(=O)C(O)(c3c[nH]c4ccccc34)c3cc(Cl)ccc32)cc1 (centres undefined) | -11% (active) |
| Cc1ccc(NC(=O)c2ccc(Br)cc2)c(C(=O)c2ccccc2)c1 | -2% (active) |
| COc1ccc(OC)c(CNc2ncc(-c3ccc(Cl)cc3)n2C)c1 | 34% |
| CC(C)(C)OC(=O)N1CCC(c2c(C(=O)NCc3cccs3)cnn2-c2cccc(F)c2)CC1 | -6% (active) |
| COc1ccccc1CCNC(=O)c1cc2ccccn2n1 | 152% |
